Test results: PubChem BioAssay AID504848 (National Center for Advancing Translational Sciences (NCATS), 2011)
About 1,400 (61%) of roughly 2,300 compounds were called active. About 29% were inconclusive and are not listed. The set was probably picked from earlier hits. The list shows a part of the results. A number with no mark means an inactive call. Calls come from the whole dose curve; as a rule, active = well fitted inhibition curve with a large enough effect; inconclusive = small, poorly fitted or top-dose-only effect, or effect the other way; inactive = no such curve, though single readings can be large or run the other way.

Assay: Confirmation screen for delayed death inhibitors of the malarial parasite plastid, 96 hour incubation; note: nearly all actives have a fitted effect of over 60% in size
Conditions: P. falciparum luciferase growth in erythrocytes; series mostly up to 28.7 µM; activity change, negative = inhibition: at the top concentration
Outline: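 Two-generation (96 h, 37 C) exposure of P. falciparum carrying an integrated firefly luciferase reporter in erythrocytes, 0.1% parasitemia and 2% hematocrit final, Albumax-supplemented RPMI. Luminescence decrease measures growth inhibition.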
% is set by controls: 0 for no effect and ±100 for the full control effect; potency is the fitted concentration of half-maximal effect.

SMILES	Potency	activity change, negative = inhibition [%]
COC(=O)CCC(=O)OC1(C)C(=O)C=C2C=C(C3CC3)N(CCCOC(C)C)C=C2C1=O (stereo not drawn)	1.12 µM (active)	
CN1CCN(c2ccccc2NC(=O)c2cccc(OCc3ccccc3)c2)CC1	1.78 µM (active)	
COc1ccc(S(=O)(=O)N/N=C(/C)c2ccco2)cc1		-15.7
C=C1CCC2[C@](C)(CO)[C@H](O)CC[C@@]2(C)[C@@H]1C/C=C1\C(=O)OC[C@H]1O (stereo partly drawn)	11.2 µM (active)	
Cc1ccc(-c2nn(C(C)(C)C)c3ncnc(N)c23)cc1	5.01 µM (active)	
COc1ccc(-c2c(-c3ccc(OC)c(C)c3O)n[nH]c2C)cc1	10 µM (active)	
COc1ccc(OCCOc2ccc(S(=O)(=O)N3CCCC3)cc2C(N)=O)cc1	10 µM (active)	
O=C(NCCCN1CCCC1)c1ccc2c(c1)N(Cc1ccccc1F)C(=O)c1ccccc1S2=O (stereo not drawn)	11.2 µM (active)	
OC1CCN(c2c3c(nc4cc(-c5ccc(Cl)cc5)nn24)CCC3)CC1	3.98 µM (active)	
Cn1nc(C(F)(F)F)c(C(=O)Nc2ccc(F)cc2F)c1Sc1ccc(C(F)(F)F)cc1	7.94 µM (active)	
COc1ccc2c(C)cc(Sc3nnnn3-c3ccccc3)nc2c1	15.8 µM (active)	
CCCCN(CCCC)CC(O)c1cc(Cl)cc2c1-c1ccc(Cl)cc1/C2=C/c1ccc(Cl)cc1 (stereo not drawn)	0.0562 µM (active)	
COc1cc2c(cc1OC)CN(C(=O)COc1ccccc1C#N)CC2		-97.4
CC(=O)c1ccccc1OCC(O)CN1CCN(C(c2ccccc2)c2ccccc2)CC1 (stereo not drawn)	3.55 µM (active)	
CCCCCn1c(=O)c2ccccc2n2c(CCl)nnc12	6.31 µM (active)	
CCCc1cc(=O)oc2cc(OC(C)C(=O)NCc3ccccn3)c(Cl)cc12 (stereo not drawn)	15.8 µM (active)	
O=[N+]([O-])c1ccc(C(O)C[n+]2ccccc2)cc1 (stereo not drawn)	10 µM (active)	
Cc1[nH]c2ccccc2c(=O)c1C(=O)/C=C/c1ccccc1	3.55 µM (active)	
O=C(CCN1C(=O)c2ccccc2C1=O)C1=NN[C@@H]2C(=O)N(c3ccc(F)cc3)C(=O)[C@H]12		22.9
CC(C)(C)c1cc(C(=O)NNc2cccc(Cl)c2)n(Cc2ccccc2)n1	10 µM (active)	
O=C(COc1cccc2ccccc12)Nc1ccc(Cl)cc1C(=O)O		2.28
CCO[C@H]1OC(C(=O)N2CCN(Cc3ccccc3)CC2)=C[C@@H](c2ccc(C(F)(F)F)cc2)[C@@H]1CCCO	3.16 µM (active)	
CC1C/C(=C/c2ccncc2)C(=O)/C(=C/c2ccncc2)C1 (stereo not drawn)	3.55 µM (active)	
NC(=O)CC(NC(=O)c1ccccc1)c1ccc(N2CCN(c3ccccc3)CC2)c([N+](=O)[O-])c1 (stereo not drawn)	12.6 µM (active)	
CCOC(=O)c1c(-c2ccc(F)cc2)csc1NC(=O)c1c(-c2ccccc2)noc1C	7.08 µM (active)	
COc1ccc2[nH]cc(CCCN3C(=O)c4ccccc4C3=O)c2c1		-25.7
O=C(CNC(=O)c1cccc(F)c1)N/N=C/c1ccc([N+](=O)[O-])s1		-105

SMILES	Potency	activity change, negative = inhibition [%]
COC(=O)[C@@H]1C[C@]2(OC(=O)c3ccccc3)C=CC(=O)C[C@@H]2N1C(=O)OCc1ccccc1	12.6 µM (active)	
O=C(Nc1ccc(N2CCOCC2)c(Cl)c1)c1cc2ccccc2o1	2.82 µM (active)	
CC(C)N1CCc2c(sc(NC(=S)NC(=O)c3ccccc3)c2C#N)C1	2 µM (active)	
O=C(c1ccc(CS(=O)c2ccccc2Cl)o1)N1CCCCCC1 (stereo not drawn)	5.62 µM (active)	
COc1cccc(CN2CCN(c3nc4nonc4nc3N3CCCCC3)CC2=O)c1	1.78 µM (active)	
Cc1cccc(/C=C/C(=O)c2ccc(NC3=NCCCS3)cc2)c1	11.2 µM (active)	
Cc1nc([N+](=O)[O-])c(Br)n1CC(=O)c1ccc(Cl)cc1	7.94 µM (active)	
CCN1C(=O)c2ccccc2Sc2ccc(C(=O)NCCCN3CCCCC3)cc21	10 µM (active)	
O=C(/C=C/c1cccnc1)c1ccc(O)cc1	11.2 µM (active)	
CCN(CC)C1=N/C(=C\c2ccc(OC)cc2)C(=O)N1c1ccccc1	12.6 µM (active)	
Cc1ccc(/C=C/c2ccc(N(C)C)cc2)[n+](C)c1	0.501 µM (active)	
O=C(CSc1nnc(COc2ccccc2)n1-c1ccccc1)c1cccs1	11.2 µM (active)	
COc1ccc(C(=S)N2CCN(c3ccccc3C)CC2)cc1	12.6 µM (active)	
C[C@@H]1c2cccc(O)c2C(O)=C2C(=O)[C@@]3(O)C(O)=C(C(N)=O)C(=O)[C@@H](N(C)C)[C@@H]3[C@@H](O)[C@@H]21	2.51 µM (active)	
CCCCN(CCCNC(=O)c1ccc(CS(=O)(=O)c2ccc(OC)cc2)o1)Cc1ccccc1	5.01 µM (active)	
CN(CCNC(=O)C1CCC(=O)N(Cc2cccc(F)c2)C1)CCc1ccccc1 (stereo not drawn)	7.08 µM (active)	
Cc1cc(=O)oc2ccc(OCC(=O)N3CCc4ccccc43)cc12	6.31 µM (active)	
Nc1c(C(=O)CSc2nc3ccccc3o2)c(=O)[nH]c(=O)n1C1CC1	12.6 µM (active)	
CCOCCCn1c(C)nc2c(c1=O)c1nc3ccccc3nc1n2CCC1=CCCCC1	3.16 µM (active)	
COc1ccc2c(c1OC)C(=O)N1N=C(c3ccccc3)CC21 (stereo not drawn)	2.24 µM (active)	
COc1ccc(C2(CCN)CC(C)N(C)CC2C)cc1 (stereo not drawn)	15.8 µM (active)	
Cc1ccc(Cl)cc1Nc1nc(-c2sc(NC(=O)C(C)(C)C)nc2C)cs1	2.82 µM (active)	
CCC1CCC(C(=O)NC(CCSC)C(=O)NCCN(CC(C)C)CC(C)C)CC1 (stereo not drawn)	7.08 µM (active)	
O=C(Nc1ccccc1)C1=C[C@@H](C2CCCCC2)C[C@@H](OCc2ccc(CO)cc2)O1	10 µM (active)	
Cc1ccc(C2(C)NC(=O)N(CC(=O)N3CCN(S(=O)(=O)c4cccc(F)c4)CC3)C2=O)cc1 (stereo not drawn)	7.08 µM (active)	
Cc1cccc(-c2c(NC(=O)c3ccco3)oc3ccc(Cl)cc3c2=O)c1		-13.7
